# A number with no mark means an inactive call.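 The calls were made as follows, unless noted: active = z-score of at least 1.8 in each of two replicates, scored against plate mean and spread of sample wells; inactive = the rest.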
# Molecular target: NAD(+) hydrolase SARM1 (Homo sapiens) (UniProt Q6SZW1)
# Test: blocking NAD cleavage by SARM1 SAM-TIR – cell lysate, NAD-Glo luminescence (AID 1508614;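 active = compound whose remaining NAD level is above about 45 nM, limit read from the data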;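 also: higher remaining NAD means stronger inhibition of SARM1 NADase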)
# Details: SAM-TIR HEK293T lysate NADase, at 1 µM, stronger effect = higher value
# Chain of NAD(+) hydrolase SARM1 (Homo sapiens) (Q6SZW1 whole entry, looked up): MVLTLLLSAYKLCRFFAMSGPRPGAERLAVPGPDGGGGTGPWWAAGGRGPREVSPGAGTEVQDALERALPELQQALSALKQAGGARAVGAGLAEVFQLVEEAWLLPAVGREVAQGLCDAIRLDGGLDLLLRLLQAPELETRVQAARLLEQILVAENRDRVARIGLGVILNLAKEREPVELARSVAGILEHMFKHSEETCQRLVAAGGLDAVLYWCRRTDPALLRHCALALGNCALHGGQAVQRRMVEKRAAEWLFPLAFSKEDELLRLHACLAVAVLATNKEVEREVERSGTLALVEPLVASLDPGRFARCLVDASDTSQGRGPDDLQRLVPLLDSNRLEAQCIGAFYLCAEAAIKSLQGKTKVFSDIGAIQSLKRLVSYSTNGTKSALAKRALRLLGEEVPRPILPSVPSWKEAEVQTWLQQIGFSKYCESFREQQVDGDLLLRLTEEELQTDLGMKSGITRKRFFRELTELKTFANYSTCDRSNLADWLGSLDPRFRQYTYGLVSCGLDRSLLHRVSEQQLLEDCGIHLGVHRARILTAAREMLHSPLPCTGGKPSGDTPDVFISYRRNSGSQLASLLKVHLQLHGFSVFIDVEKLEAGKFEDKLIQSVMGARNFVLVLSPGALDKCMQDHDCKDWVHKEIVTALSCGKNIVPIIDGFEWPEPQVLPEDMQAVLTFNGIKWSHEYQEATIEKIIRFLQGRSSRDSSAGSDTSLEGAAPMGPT
row,SMILES,remaining NAD [nM]
1,COc1ccc(-c2ccc3cc(C(=O)O)ccc3c2)cc1C12CC3CC(CC(C3)C1)C2,10
2,C[C@]12CCC(=O)C=C1[C@@H]1C[C@@H]1[C@H]1[C@@H]3[C@@H]4C[C@@H]4[C@@]4(CCC(=O)O4)[C@@]3(C)CC[C@@H]12,10
3,CC(=O)OCC(=O)[C@@]12N=C(C)O[C@@H]1C[C@H]1[C@@H]3CCC4=CC(=O)C=C[C@]4(C)[C@H]3[C@@H](O)C[C@@]12C,10
4,NC(=O)c1ncn([C@@H]2O[C@H](CO)[C@@H](O)[C@H]2O)c1N,10

# System: not listed separately
# Test: galactose survival enhancers in mitochondrial complex I cybrids – cell-based, galactose medium, ATP luminescence, primary screen (AID 1645843);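 also: positive z means more ATP and so rescue of galactose-driven cybrid death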
# Details: complex I mutant cybrid cells, 72 h, stronger effect = higher value
row,SMILES,z-score
1,NCCCC(N)(C(=O)O)C(F)F (stereo not given),0.11
2,Cc1ccc(C(=O)c2cc(O)c(O)c([N+](=O)[O-])c2)cc1,-0.715
3,Cc1ccccc1C(=O)Nc1ccc(C(=O)N2CCCC(O)c3cc(Cl)ccc32)c(C)c1 (stereo not given),0.835
4,COc1ccc2cccc(CCNC(C)=O)c2c1,0.205
5,CCC1=C[C@@H]2CN(C1)Cc1c([nH]c3ccccc13)[C@@](C(=O)OC)(c1cc3c(cc1OC)N(C)[C@H]1[C@@](O)(C(=O)OC)[C@H](OC(C)=O)[C@]4(CC)C=CCN5CC[C@]31[C@@H]54)C2,-2.04
6,O=P(O)(O)C(O)(Cn1ccnc1)P(=O)(O)O,0.405
7,CC(C)(C)C(=O)Oc1ccc(S(=O)(=O)Nc2ccccc2C(=O)NCC(=O)O)cc1,0.85
8,N[C@@H](Cc1c[nH]c2ccc(O)cc12)C(=O)O,0.37
9,CCCCN(CCCC)CC(O)c1cc(Cl)cc2c1-c1ccc(Cl)cc1/C2=C/c1ccc(Cl)cc1 (stereo not given),0.075
10,c1cnc2cc3c(cc2n1)C1CNCC3C1,0.205
11,CCCCc1oc2ccc(NS(C)(=O)=O)cc2c1C(=O)c1ccc(OCCCN(CCCC)CCCC)cc1,-2.66
